# Screening results: PubChem, National Center for Advancing Translational Sciences (NCATS)
# Sm TGR inh: blocks Schistosoma mansoni thioredoxin glutathione reductase; AID 485364; Potency, µM (titrated, usually from 114 µM), actives largely listed as inhibitors; 360,000 compounds, 3% hits; purified TGR, DTNB reduction, TNB absorbance 405 nm; Q962Y6; note: nearly all actives have a fitted effect of over 60% in size
#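 First, TGR (20 nM dispensed) and NADPH were mixed with compound. Second, a 15 min room-temperature incubation followed. Third, further NADPH and then DTNB were added to start the reaction. Finally, TNB absorbance was monitored kinetically.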
# RE007 growth inh: less growth of the S. pombe RE007 Vpr strain | S. pombe RE007 Vpr strain, BacTiter-Glo ATP luminescence, 24 h | Potency, µM (titrated, usually from 92.2 µM), actives largely listed as inhibitors | 360,000 compounds, 0.21% hits; active = well fitted falling curve with a large enough effect; inconclusive = small, poorly fitted or top-dose-only effect; inactive = no such curve, though single readings can be large or run the other way; note: nearly all actives have a fitted effect of over 50% in size
#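 Fission yeast strain RE007, carrying one chromosomally integrated HIV-1 vpr copy, was seeded at OD 0.01 in PMG+AL medium with 23 nL pinned compound. After 24 h at 30 °C and 99% humidity, viability was read by BacTiter-Glo luminescence.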
# AMA1 RON2 block: disrupts binding of P. falciparum AMA1 to RON2; AlphaScreen AMA1-biotinylated RON2 peptide binding; 360,000 compounds, 0.2% hits; Potency, µM (titrated, usually from 58.2 µM), hits mostly inhibitors; AID 720542; note: nearly all actives have a fitted effect of over 45% in size
#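 AMA1 (3D7) with his tag at 25 nM final met compounds first, then biotinylated RON2 peptide at 25 nM; detection used donor plus acceptor beads, 10 µg/mL apiece, read by AlphaScreen after 30 min at room temperature.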
# AmpC inh no detg: AmpC beta-lactamase inhibition without detergent; AID 485341; AmpC nitrocefin hydrolysis, absorbance 480 nm, 0.0001% Triton; P00811; 330,000 compounds, 0.52% hits; Potency, µM (top dose mostly 57.1 µM), usual class: inhibitors; note: nearly all actives have a fitted effect of over 20% in size
# Target sequence (P00811 whole entry, looked up): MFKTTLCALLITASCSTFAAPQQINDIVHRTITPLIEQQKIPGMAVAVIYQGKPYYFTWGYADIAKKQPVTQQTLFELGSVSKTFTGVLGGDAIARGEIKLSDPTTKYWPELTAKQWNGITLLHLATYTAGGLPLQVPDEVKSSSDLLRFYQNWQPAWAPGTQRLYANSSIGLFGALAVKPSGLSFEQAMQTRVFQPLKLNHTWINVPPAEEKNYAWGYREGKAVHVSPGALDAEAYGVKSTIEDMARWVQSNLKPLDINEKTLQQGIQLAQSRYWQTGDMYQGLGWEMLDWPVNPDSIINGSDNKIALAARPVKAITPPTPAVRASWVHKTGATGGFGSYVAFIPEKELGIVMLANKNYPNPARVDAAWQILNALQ
#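 20 mM phosphate pH 7.0 + 0.01% (detergent screen) or 0.0001% Triton X-100; 5.3 nM AmpC reagent; cpd preinc 15 min RT; nitrocefin (800 uM stock) to start; A480 q20 s × 4 min; Activity was normalised to no-enzyme and no-compound control wells.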
# AmpC inh detg: inhibitors of E. coli AmpC beta-lactamase with detergent; P00811; AmpC hydrolysis of nitrocefin, absorbance 480 nm, 0.01% Triton; Potency, µM (series often up to 114 µM), usual class: inhibitors; 370,000 compounds, 0.041% hits; AID 485294; note: nearly all actives have a fitted effect of over 25% in size
#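 AmpC (5.3 nM in the dispensed reagent) in 20 mM phosphate pH 7.0 with 0.01% (detergent screen) or 0.0001% Triton X-100 was preincubated with compounds for 15 min at room temperature. Nitrocefin was then added from an 800 uM solution, and hydrolysis was followed at 480 nm.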
# Hits are given with their value; i = inactive; ? = inconclusive; nt = no result given; [ ] = remark or other dose. Most compounds without a hit are left out; they make up all but 3.2% or so of the library. Unless noted, calls come from the whole dose curve; as a rule, active = well fitted curve in the direction sought with a large enough effect; inconclusive = small, poorly fitted or top-dose-only effect, or another doubt; inactive = no such curve, though single readings can be large; an effect the other way counts as inactive or inconclusive.
SMILES,Sm TGR inh,RE007 growth inh,AMA1 RON2 block,AmpC inh no detg,AmpC inh detg
O=C(/C=C/c1ccc(Br)o1)NC(c1ccccc1)c1ccccc1,45µM,i,i,i,i
O=c1cc(N2CCc3ccccc3C2)[nH]c(=O)n1-c1ccccc1Cl,i,i,i,10µM,i
COc1ccc(CCn2c(SCC(=O)Nc3cc(C)on3)nc3ccsc3c2=O)cc1OC,i,i,i,0.32µM,i
CCCSc1nnc(NC(=O)c2cc(=O)c3ccccc3o2)s1,i,nt,nt,nt,i
Cc1ccc(Nc2nc(N)nc(CCl)n2)c(C)c1,31.6µM,i,i,i,i
Cc1oc(-c2ccc(Cl)cc2)nc1CS(=O)CC(=O)NCCCN1CCN(Cc2ccccc2)CC1 (centres undefined),i,i,i,i,i
Cc1ccc(/C=C2\SC(=S)N(CC3CCCO3)C2=O)o1 (centres undefined),4µM,i,?,i,i
CC(C)(C)C(=O)Nc1nc2c(s1)CN(Cc1ccccc1)CC2,25µM,i,i,i,i
N#CC1=C(N)Oc2c(ccc3cccnc23)C1c1cccnc1 (centres undefined),20µM,i,i,i,i
COc1ccc(C(=O)n2nc(-c3ccco3)nc2NCc2cccs2)cc1,11µM,nt,nt,nt,i
Cc1cccc(NC(=O)CCc2ccc(C)o2)c1,35µM,i,i,i,i
N#CC1=C2SCN(c3ccc(F)cc3)CN2C(=O)CC1c1cccc(F)c1 (centres undefined),?,i,i,i,i
COc1ccc(N2C(=O)CC(Sc3nnnn3-c3ccc(F)cc3)C2=O)cc1 (centres undefined),nt,15.8µM,i,i,i
O=C(O)c1ccccc1-c1ccc(/C=c2\sc3nc4cc(Br)cnc4n3c2=O)o1,?,i,11µM,i,i
Cc1nc2scc(-c3ccco3)c2c(=O)n1/N=C/N(C)C,25.1µM,i,i,i,?
O=C(Nc1c(C(=O)Nc2ccc(F)cc2)oc2ccccc12)c1ccccc1F,i,nt,nt,nt,i
Cc1cc(C)c(NC(=O)Cn2c(=O)n(CCC(=O)NCc3ccc4c(c3)OCO4)c(=O)c3ccccc32)c(C)c1,i,nt,nt,nt,i
O=S(=O)(c1ccccc1)c1ncc(C(F)(F)F)cc1Cl,4µM,i,i,i,i
NCc1oc(-c2ccccc2)cc1C(=O)O,44.7µM,i,i,i,i
COc1cc(C2C3=C(CC(C)(C)CC3=O)Nc3c2c(=O)[nH]c(=O)n3Cc2ccccc2)ccc1O (centres undefined),50µM,i,i,?,?
COc1ccc(CCNC(=O)c2ccc3c(c2)c(C)c(C)n3Cc2ccc(F)cc2)c(OC)c1OC,i,nt,nt,nt,i
Clc1ccc2nc(Nc3ccccc3Cl)nc(-c3ccccc3)c2c1,i,nt,nt,nt,i
COc1ccc([C@]23Cc4cc(OC)c(OC)cc4C(O2)c2c(c4ccccc4oc2=O)O3)cc1,4µM,nt,nt,i[11.4 µM],i[22.9 µM]
COc1ccc(-c2cc(C(=O)OCC(=O)c3c(N)n(C)c(=O)n(C)c3=O)c3ccccc3n2)cc1,i,i,i,i[11.4 µM],?
Nc1nnc(-c2ccco2)s1,i,i,i,i,i
SMILES,Sm TGR inh,RE007 growth inh,AMA1 RON2 block,AmpC inh no detg,AmpC inh detg
O=C(Cn1c(=O)oc2cc(S(=O)(=O)N3CCCC3)ccc21)Nc1ccc(F)cc1F,i,nt,nt,nt,i
O=C(O)C1Cc2ccccc2-c2ccccc2C1,i,i,i,i,i
Cc1ccc(NNC(=O)c2ccno2)cc1C,50µM,i,i,i,i
Cc1ccc(C)c(S(=O)(=O)Nc2cc(SCC(=O)O)c(O)c3ccccc23)c1,3.55µM,i,i,i,?
CCc1ccc(NC(=O)CC(NCc2cccnc2)C(=O)O)cc1 (centres undefined),i,nt,nt,nt,i
O=C(CSc1nccn1C1CCCC1)Nc1cccc(F)c1,i,nt,nt,nt,i
COc1ccc(N2CSC3=C(C#N)C(c4cccs4)CC(=O)N3C2)cc1 (centres undefined),22µM,i,i,i,i
Cc1ccc(NC(=O)C(Cc2ccccc2)NS(=O)(=O)c2ccc3c(c2)c(=O)n(C)c(=O)n3C)c(C)c1 (centres undefined),i,nt,nt,nt,i
CC1=NN(c2ccccc2)C(=O)/C1=C/c1c(O)[nH]c(=S)[nH]c1=O,8.9µM,i,i,i,i
O=c1[nH]c(NC2CCCCC2)c([N+](=O)[O-])c(=O)[nH]1,i,i,i,i,89.1µM
CC1CCCCN1CCCNC(=O)c1sc2ncccc2c1-n1cccc1 (centres undefined),i,nt,nt,nt,i
CCOc1ccccc1NC(=O)c1cn(C2CCCCC2)c(=O)c2c1c1ccccc1n2C,i,nt,nt,nt,i
Cn1cc(C(=O)CCl)c2ccccc21,3.55µM,i,i,i,i
Cc1nc2ccn(Cc3ccco3)c(=O)c2cc1C(=O)NCc1ccccc1,i,nt,nt,nt,i
COc1ccc(N2CSC3=C(C#N)C(c4cc(OC)c(OC)cc4OC)CC(=O)N3C2)c(OC)c1 (centres undefined),6.3µM,i,i,i,i
CC#CCN(Cc1ccco1)C(=O)c1ccc(OC2CCN(Cc3ccccn3)CC2)cc1,79µM,i,i,i,i
CCc1c(C)nc(SCC(=O)Nc2nc(-c3ccc(OC)cc3)cs2)[nH]c1=O,nt,i,i,14µM,i
COc1ccc(CSc2nc3ncccc3[nH]2)cc1,i,nt,nt,nt,i
COc1ccc(Cl)cc1-n1c(C)ccc1C,50µM,i,i,i,i
CC1=C/C(=C\c2ccc(Br)o2)C(=O)O1,i,i,i,i,i
CC1(C(=O)NS(=O)(=O)c2cccc(Cl)c2)CCN1C(=O)Cc1cc(F)ccc1F (centres undefined),nt,i,i,nt,nt
CCOC(=O)c1c(C)n(C)c2ccc(O)c(CN3CCC(C)CC3)c12,i,i,i,i,i
Cn1c2cc(Br)sc2c2cnn(Cc3c(F)cccc3F)c(=O)c21,i,nt,nt,i,i
COc1ccc2c3c(c(=O)oc2c1)C1O[C@](c2ccsc2)(Cc2ccccc21)O3,?,nt,nt,i[11.4 µM],?
Cc1ccc(OCCCSc2nc(-c3ccc(C(C)(C)C)cc3)nc3cc(=O)[nH]n23)cc1C,i,nt,nt,nt,i
SMILES,Sm TGR inh,RE007 growth inh,AMA1 RON2 block,AmpC inh no detg,AmpC inh detg
COC(=O)c1cc2oc(C)cc2n1CC(=O)Nc1ccc(C(C)C)cc1,i,nt,nt,nt,i
COc1ccc(/C=C2\SC(=O)N(CC(=O)NNC(=O)c3ccccc3O)C2=O)cc1,i,i,i,11µM,i
O=C(N/N=C/c1cccs1)c1cccc(S(=O)(=O)Nc2ccc(Cl)cc2)c1,i,i,i,14µM,i
O=C(CCc1ccccc1)N1CCc2c([nH]c3ccccc23)C1c1ccc(F)cc1 (centres undefined),i,nt,nt,nt,i
O=C1CSC(=S)N1N=Cc1c(O)ccc2ccccc12,nt,i,i,nt,nt
O=C(OCC(=O)c1c[nH]c2ccccc12)c1cc(Br)ccc1O,i,i,i,2.2µM,i
Cc1cccc(-c2nc3c4ccccc4nc(N4CCN(c5cccc(Cl)c5)CC4)n3n2)c1,i,nt,nt,nt,i
Cc1ccc(N(NC(=O)C(O)(c2ccccc2)c2ccccc2)C(=O)CCl)cc1,6.3µM,i,i,i,i
